According to PubChem BioAssay (EPA / NIEHS):
Calls of active or inactive are those of the source. The calls were made as follows: active = hit-call score of the fitted dose curve at least 0.9, where 1 is the maximum; inactive = score below 0.9.

Assay: ATG_M_06_CIS: Attagene CIS-FACTORIAL HepG2 Assay for M06 Transcription Factor (Internal Marker) (AID 2282950)
Conditions: HepG2 Attagene CIS-FACTORIAL M06 internal marker reporter; actives raise or lower the signal
Method: ATG_CIS is a cell-based, multiplexed-readout assay that uses HepG2, a human liver cell line, with measurements taken at 24 hours after chemical dosing in a 24-well plate.ATG_M_06_CIS is one of 52 assay component(s) measured or calculated from the ATG_CIS assay. It is designed to make measurements of mRNA induction, a form of inducible reporter, as detected with fluorescence intensity signals by Reverse transcription polymerase chain reaction (RT-PCR) and Capillary electrophoresis technology.Data from the assay component ATG_M_06_CIS was analyzed into 1 assay endpoint. This assay endpoint, ATG_M_06_CIS, was analyzed with bidirectional fitting relative to DMSO as the negative control and baseline of activity. Using a type of inducible reporter, measures of mRNA for gain or loss-of-signal activity can be used to understand the background control at the transcription factor-level as they relate to the gene . Furthermore, this assay endpoint can be referred to as a secondary readout, because this assay has produced multiple assay endpoints where this one serves a background control function. To generalize the intended target to other relatable targets, this assay endpoint is annotated to the background measurement intended target family, where the subfamily is internal marker.
Human liver HepG2 cells are transiently transfected with multiple reporter transcription units (MRTUs) in 6-well plates using FuGene 6 reagent (Roche; 3 ml FuGene/1 mg DNA). The MRTU constructs are regulated by a cis-regulating element (promoter). […] A major difference between the CIS and TRANS system is that in CIS activities of endogenous TFs are measured, whereas the TRANS assay evaluates changes in activities of exogenous, chimeric NR-Gal4 proteins. […] At the end of 24 hour incubation, total RNA was isolated using TriZol reagent (Invitrogen). The isolated RNA is then reverse-transcribed using oligo(dT) primer and Mo-MLV reverse transcriptase (Invitrogen) with DNAse I (Ambion) treatment for 30 min. The one-tenth of the produced cDNA was amplified by PCR using Taq DNA polymerase (Invitrogen) and two reporter sequence-specific primers. The PCR products were fluorescently labeled by primer extension with 6-arboxyfluorescein (6-FAM) 5'-labeled reporter sequence-specific primer (2 min at 95 C, 20 s at 68 C and 10 min at 72 C) and these products were digested with 5U of HpaI (New England Biolabs) for 2h at 37 C. The fragments were purified using Qiaquick PCR columns (Qiagen), analyzed on an ABI 3130xL genetic analyzer (Applied Biosystems) with peak positions identified by using a set of X-rhodamine (ROX)-labeled MapMarker1000 molecular weight standards (BioVentures). The raw capillary electrophoresis data was processed using Attagraph software (Attagene).
With CNC(=O)N(C)c1nc2ccccc2s1 the outcome was “inactive”.
For N#Cc1ccccc1Cl, the outcome was “inactive”.
In the case of COCC(=O)N(c1c(C)cccc1C)[C@H](C)C(=O)OC, the outcome was “inactive”.
In the case of O=C(NC(=O)c1c(F)cccc1F)Nc1cc(Cl)c(OC(F)(F)C(F)C(F)(F)F)cc1Cl (stereo not given), the outcome was “inactive”.
For COc1ccccc1N, the outcome was “inactive”.
In the case of O=[N+]([O-])c1cc([As](=O)(O)O)ccc1O, the outcome was “inactive”.
In the case of CC(C)(COCC1CO1)COCC1CO1 (stereo not given), the outcome was “inactive”.
For O=C(Cc1ccccc1)OCCc1ccccc1, the outcome was “inactive”.
In the case of CC(O)(CS(=O)(=O)c1ccc(F)cc1)C(=O)Nc1ccc(C#N)c(C(F)(F)F)c1 (stereo not given), the outcome was “inactive”.
For Oc1cc(Cl)c(Cl)cc1Cl, the outcome was “inactive”.
With Cc1cccc(OP(=O)(Oc2cccc(C)c2)Oc2cccc(C)c2)c1 the outcome was “inactive”.
In the case of CC(c1ccccc1)(c1ccc(O)cc1)c1ccc(O)cc1, the outcome was “inactive”.
In the case of C=C(C)C(=O)OCCCCOC(=O)C(=C)C, the outcome was “inactive”.
For O=NN1CCOCC1, the outcome was “inactive”.
In the case of Cc1cc(C(C)(C)c2ccc(O)c(C)c2)ccc1O, the outcome was “inactive”.
With CCOP(=O)(OCC)SCCSCC the outcome was “inactive”.
In the case of CCN(N=O)C(N)=O, the outcome was “inactive”.
For CCOc1cc(C=O)ccc1O, the outcome was “inactive”.
For CC(C)(C1CCC(O)CC1)C1CCC(O)CC1 (stereo not given), the outcome was “inactive”.
For N#Cc1ccc(Cl)cc1, the outcome was “inactive”.
In the case of O=C1C=CC(=O)c2ccccc21, the outcome was “inactive”.
With O=S(=O)(Oc1ccc(Cl)cc1)c1ccc(Cl)cc1 the outcome was “inactive”.
With O=c1[nH]c(=O)n(Cl)c(=O)n1Cl the outcome was “inactive”.
In the case of CC(C)[C@@H](Nc1ccc(C(F)(F)F)cc1Cl)C(=O)OC(C#N)c1cccc(Oc2ccccc2)c1 (stereo not given in full), the outcome was “inactive”.
In the case of CC(C)C(C)(N)C#N (stereo not given), the outcome was “inactive”.
For N#CCC#N, the outcome was “inactive”.
With Cc1cc(Cl)ccc1OCCCC(=O)O the outcome was “inactive”.
For O=S1(=O)OC(c2cc(Br)c(O)c(Br)c2)(c2cc(Br)c(O)c(Br)c2)c2ccccc21, the outcome was “inactive”.
For N#Cc1ccncc1, the outcome was “inactive”.
In the case of N#Cc1ccccc1N, the outcome was “inactive”.
In the case of O=c1oc2ccccc2c(O)c1C(CC(O)c1ccc(-c2ccc(Br)cc2)cc1)c1ccccc1 (stereo not given), the outcome was “inactive”.
For CCOC(=O)CCN(SN(C)C(=O)Oc1cccc2c1OC(C)(C)C2)C(C)C, the outcome was “inactive”.
With N#CS the outcome was “inactive”.
For Clc1cc(C(Cl)(Cl)Cl)cnc1Cl, the outcome was “inactive”.
In the case of C#CCO, the outcome was “inactive”.
In the case of Cc1cc(-c2cc(C)c(N)c(C)c2)cc(C)c1N, the outcome was “inactive”.
With OCCN(CCO)CCO the outcome was “inactive”.
With Oc1c(Cl)cc(Cl)cc1Cl the outcome was “inactive”.
With COc1ccc(N)cc1 the outcome was “inactive”.
With Cc1cc(Cl)ccc1N the outcome was “inactive”.
